# Reference: PubChem BioAssay (NCATS)
# Inconclusive results are not listed. The source made the active and inactive calls. Calls come from the whole dose curve.
# Experiment: Primary qHTS to identify inhibitors of SARS-CoV-2 cell entry (AID 1645846); note: nearly all actives have a fitted effect of over 45% in size
# Settings: SARS-CoV-2 pseudovirus cell entry assay, luminescence; activity change, negative = inhibition: at 57.1 µM (top of the series) unless noted
# In short: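 Data are normalized to wells receiving SARS-CoV-2-S pseudoparticles and those given bald particles. Entry signal was luciferase luminescence in stable hACE2 Expi293F cells, 48 hr post-infection, after 1 hr compound pretreatment.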
SMILES,outcome,"activity change, negative = inhibition"
C[C@]12CC[C@H](O)CC1=CC[C@@H]1[C@@H]2CC[C@]2(C)C(c3cccnc3)=CC[C@@H]12,inactive [at 27.1 µM],–
CCS(=O)(=O)c1ccc2oc(-c3ccc4ccccc4c3)nc2c1,inactive,–
COc1cc2ncnc(Nc3cccc(Cl)c3F)c2cc1OC(=O)N1CCN(C)C[C@H]1C,–,-27.8%
COc1c(Nc2ncc(Cl)c(N[C@H]3[C@H](C(N)=O)[C@@H]4C=C[C@@H]3C4)n2)ccc2c1CCC(N1CCOCC1)CC2 (stereo not given in full),–,-55.4%
CCC(=O)O[C@]1(C(=O)CO)CC[C@H]2[C@@H]3CCC4=CC(=O)CC[C@]4(C)[C@H]3CC[C@@]21C,inactive,–
